Test systems include NCI-H23 lung; NCI-H226 lung; NCI-H322M lung; HOP-62 NSCLC; NCI-H460 lung; HOP-92 NSCLC; NCI-H522 lung; A549/ATCC NSCLC; 786-0 renal; COLO 205 colon; DU-145 prostate; K-562 leukemia; MALME-3M melanoma; MDA-MB-231 breast; RXF 393 renal; SF-268 CNS; SF-295 CNS; SF-539 CNS; UACC-257 melanoma; M14 melanoma.
Common to all, as to assay: NCI-60 one-dose screen, 48 h (100 = growth as untreated, 0 = no growth, -100 = all killed)
Common to all, as to conditions: 10 µM unless noted

Molecules are shown by their SMILES. This is part of a sample that, as a whole, favours compounds with a hit. Of some 83,000 tested, about 20% had one in any assay.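 Step 1: grow cells in 96-well plates. Step 2: add test compound at a single concentration. Step 3: incubate 48 h. Step 4: record percent growth.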 Values without a mark were called inactive. Calls of active or inactive are those of the source. The calls were made as follows: active = growth percent below 10; inactive = the rest.

Turning to `CS(=O)(=O)Nc1cc(-c2ccc3ncnc(Nc4ccc5c(cnn5Cc5ccccc5F)c4)c3c2)cnc1Cl`, the growth is 41.8% in the assay on NCI-H23 lung; 66.7% in the assay on NCI-H226 lung; 62% in the assay on NCI-H322M lung; 40.3% in the assay with HOP-62 NSCLC; 59.4% in the assay with NCI-H460 lung; -21.4% (active) in the assay with HOP-92 NSCLC. Besides, the growth in the assay with NCI-H522 lung is 34.3%; in the assay with A549/ATCC NSCLC, 71.3%; with 786-0 renal, 53.1%; with COLO 205 colon, 59.4%; with DU-145 prostate it was 51.9%; in the assay on K-562 leukemia, 57.3%. The growth with MALME-3M melanoma was -7.51% (active); in the assay with MDA-MB-231 breast it was 36.1%; with RXF 393 renal, 20.2%; with SF-268 CNS, 24.3%; in the assay on SF-295 CNS, 60.9%; in the assay on SF-539 CNS, 34.5%. Further, the growth in the assay on UACC-257 melanoma was 52.9%; in the assay on M14 melanoma, 39.1%.

On to `COc1ccc(N=C2NN=C(c3c[nH]c4ccccc34)CS2)cc1OC`, for which the growth is 67.7% with NCI-H23 lung; 80.6% in the assay with NCI-H226 lung; 70% in the assay with NCI-H322M lung; 50.5% with HOP-62 NSCLC; 26.9% in the assay with NCI-H460 lung; 19.6% with HOP-92 NSCLC. Also, the growth with NCI-H522 lung was -34.1% (active); in the assay on A549/ATCC NSCLC, 55%; in the assay on 786-0 renal, 54.8%; in the assay with COLO 205 colon, 57.9%; in the assay on DU-145 prostate it was 65.9%; in the assay with K-562 leukemia, 36.6%. In addition, the growth in the assay on MALME-3M melanoma is 69.3%; with MDA-MB-231 breast it was 55.4%; in the assay on RXF 393 renal, 68.6%; in the assay on SF-268 CNS it was 56.2%; in the assay on SF-295 CNS, -31.9% (active); in the assay with SF-539 CNS, 51.8%. The growth in the assay with UACC-257 melanoma is 77.4%; in the assay on M14 melanoma it was 34%.

As to `CC1=C(Cl)C(=O)c2cc(C)ccc2C1=O`, the growth in the assay on NCI-H23 lung was 100%; in the assay with NCI-H226 lung, 86.3%; in the assay on NCI-H322M lung it was 94.4%; in the assay on HOP-62 NSCLC, 105%; with NCI-H460 lung it was 115%; in the assay with HOP-92 NSCLC it was 88.5%. Also, the growth with NCI-H522 lung is 93%; in the assay with A549/ATCC NSCLC it was 101%; in the assay on 786-0 renal, 102%; in the assay with COLO 205 colon, 114%; with DU-145 prostate, 115%; in the assay on K-562 leukemia, 102%. The growth is 114% in the assay on MALME-3M melanoma; 103% in the assay with MDA-MB-231 breast; 84.9% in the assay on RXF 393 renal; 88% in the assay on SF-268 CNS; 108% in the assay with SF-295 CNS; 116% with SF-539 CNS. In addition, the figures for the growth in the assay on UACC-257 melanoma and with M14 melanoma were 106% and 112%, respectively.

Turning to `COC(=O)c1ccc2c(c1)c1c(C)c3cnccc3c(C)c1n2C`, the growth is -47.1% (active) in the assay with NCI-H23 lung; -41.1% (active) with NCI-H226 lung; -14% (active) in the assay with NCI-H322M lung; -24.7% (active) in the assay with HOP-62 NSCLC; -32.4% (active) in the assay with NCI-H460 lung; -16.6% (active) in the assay on HOP-92 NSCLC. Besides, the growth in the assay on NCI-H522 lung was -65.1% (active); in the assay on A549/ATCC NSCLC it was -17% (active); in the assay on 786-0 renal, -63.4% (active); in the assay with COLO 205 colon it was -39.9% (active); in the assay on DU-145 prostate, -4.07% (active); with K-562 leukemia it was 1.64% (active). In addition, the growth in the assay on MALME-3M melanoma was -73.7% (active); in the assay on MDA-MB-231 breast, -16.7% (active); with RXF 393 renal, -76.1% (active); in the assay with SF-268 CNS, 3.86% (active); with SF-295 CNS, -10.5% (active); in the assay on SF-539 CNS, -37.5% (active). In addition, the growth with UACC-257 melanoma was -41.4% (active); in the assay on M14 melanoma it was -88.6% (active).

`CCCCCc1ccc(S(=O)(=O)Nc2ccc3nc(N)oc3c2)cc1`: the growth with NCI-H23 lung was 40.2%; in the assay with NCI-H226 lung, 46.3%; in the assay with NCI-H322M lung, 96.9%; with HOP-62 NSCLC, 78.5%; with NCI-H460 lung, 60.8%; in the assay with HOP-92 NSCLC it was 19.5%. Further, the growth is 43.7% with NCI-H522 lung; 53.2% in the assay with A549/ATCC NSCLC; 72.4% in the assay on 786-0 renal; 72.4% in the assay on COLO 205 colon; 74.2% with DU-145 prostate; 27.9% in the assay with K-562 leukemia. Also, the growth with MALME-3M melanoma is 89.8%; with MDA-MB-231 breast it was 64.3%; in the assay with RXF 393 renal it was 77.4%; in the assay with SF-268 CNS, 51.1%; in the assay with SF-295 CNS it was 30.8%; with SF-539 CNS, 71.3%. For the same molecule, the growth in the assay on UACC-257 melanoma was 34.4%; in the assay on M14 melanoma it was 73.1%.

On to `CNC(=O)c1cc(Oc2ccc3c(c2)sc2nc(-c4cc(C(F)(F)F)cc(C(F)(F)F)c4)cn23)ccn1`, for which the growth was 44.8% in the assay with NCI-H23 lung; 26.8% in the assay with NCI-H226 lung; 89.8% in the assay with NCI-H322M lung; 25.4% with HOP-62 NSCLC; 38.3% with NCI-H460 lung; 27% in the assay with HOP-92 NSCLC. Besides, the growth in the assay on NCI-H522 lung was 35%; in the assay with A549/ATCC NSCLC, 39.5%; in the assay on 786-0 renal, 61.3%; in the assay on COLO 205 colon, 55.3%; in the assay on DU-145 prostate, 67.7%; with K-562 leukemia it was 29.4%. In addition, the growth was 47.1% in the assay with MALME-3M melanoma; 48.2% with MDA-MB-231 breast; 79.8% with RXF 393 renal; 65.1% in the assay on SF-268 CNS; 36.2% in the assay on SF-295 CNS; 52.4% with SF-539 CNS. Besides, the growth in the assay on UACC-257 melanoma is 34.5%; with M14 melanoma, 69.3%.

`CC(O)Cc1c[nH]c(=O)[nH]c1=O` (stereo not given): the growth in the assay on NCI-H23 lung is 102%; in the assay on NCI-H226 lung it was 109%; in the assay on NCI-H322M lung, 132%; in the assay on HOP-62 NSCLC it was -56.4% (active); with NCI-H460 lung, 103%; in the assay on HOP-92 NSCLC, 111%. Also, the growth with NCI-H522 lung is 110%; in the assay on A549/ATCC NSCLC, 93.7%; in the assay with 786-0 renal it was 109%; in the assay on COLO 205 colon, -66.5% (active); in the assay with DU-145 prostate, 97.9%; with K-562 leukemia, 126%. The growth with MALME-3M melanoma was 142%; in the assay on MDA-MB-231 breast, 112%; in the assay with RXF 393 renal it was 192%; in the assay with SF-268 CNS, 90%; in the assay on SF-295 CNS it was 112%; with SF-539 CNS it was 110%. Moreover, the growth in the assay with UACC-257 melanoma was 92.7%; in the assay with M14 melanoma, 102%.

`CCOC(=O)c1c(NC(=O)c2ccccc2)sc2c3c(ccc12)OCN(C)C3`: the growth in the assay on NCI-H23 lung was 12.8%; in the assay on NCI-H226 lung, 87.8%; with NCI-H322M lung, -11.3% (active); in the assay with HOP-62 NSCLC, 52.2%; in the assay on NCI-H460 lung, -67.9% (active); in the assay with HOP-92 NSCLC, -4.6% (active). The growth in the assay with NCI-H522 lung is -51.4% (active); in the assay on A549/ATCC NSCLC it was 22.2%; in the assay on 786-0 renal, -79% (active); in the assay with COLO 205 colon, -54.7% (active); in the assay on DU-145 prostate it was 11.6%; in the assay on K-562 leukemia, -53.3% (active). Also, the growth was -89.2% (active) in the assay on MALME-3M melanoma; -74.7% (active) with MDA-MB-231 breast; -73% (active) in the assay with RXF 393 renal; 9.19% (active) in the assay on SF-268 CNS; -76.8% (active) in the assay on SF-295 CNS; -43.7% (active) with SF-539 CNS. In addition, the growth is -62.2% (active) in the assay on UACC-257 melanoma and -74.2% (active) in the assay with M14 melanoma.

The values are drawn from PubChem BioAssay (NCI).
